Our source for the growth inhibition values is PubChem BioAssay (NCI).

The panel holds about 79,000 compounds, 15% with a hit somewhere; the sample as a whole holds those more often. Unmarked numbers belong to inactive results. Calls of active or inactive are those of the source. Rule as the data show it: active = growth inhibition above about 70%; inactive = the rest.

The nature of this test: NCI Yeast Anticancer Drug Screen. Data for the cln2 rad14 strain (AID 165).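 Also: 0% = growth equal to vehicle treated cultures.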 The settings on record: S. cerevisiae cln2 rad14 strain, at 5.0 µM (retest, dose inferred, filed as 0.5), hits give high values. The method, boiled down:
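Readout is yeast growth inhibition versus vehicle-treated controls, using a strain with cln2 and rad14 alterations exposed to compound.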
Regarding `COc1ccc(C(=O)[O][Sn]([c]2ccccc2)([c]2ccccc2)[c]2ccccc2)c(OC)c1OC`, the growth inhibition is 99% (active).

As for `CCC(CC)C1(C(=O)OCCN(CC)CC)CCCCC1`, the growth inhibition was 2%. As to `O=C1OC(=O)C2C1C1C(c3ccccc3)=C(c3ccccc3)C2(O)C2C(=O)OC(=O)C12` (stereo not given), the growth inhibition is 17%. As for `C/C(=C/CC1CCC2C3=CCC4CC(O)CCC4(C)C3CCC12C)C(C)C(C)C` (stereo not given), the figure is 0%; as for `CCC1(CC(=O)O)OCCc2c1[nH]c1c(C)c(Cl)ccc21` (stereo not given), -2%. For `CN(C)CCCSc1c2ccccc2nc2cccc([N+](=O)[O-])c12`, the growth inhibition was 12%. For `CC1OC(OP(=O)(OCc2ccccc2)OCc2ccccc2)C(OC(=O)c2ccccc2)C(OC(=O)c2ccccc2)C1I` (stereo not given), the growth inhibition was 29%.

On to `C#CC(CC(C)CC(C)(C)C)NC` (stereo not given), for which the growth inhibition was 7%. As to `N#CCCN(CCC#N)Cc1cc(-c2ccccc2)ccc1O`, the growth inhibition is -8%. As for `Cc1ccc(NC(=O)CCCC(=O)C(C#N)c2ccccc2C)cc1C` (stereo not given), the figure is -8%; as for `C[C@H]1CC[C@@H]2[C@@H](C)[C@H]3[C@H](C[C@H]4[C@@H]5CC=C6C[C@@H](O)CC[C@]6(C)[C@H]5CC[C@]34C)N2C1`, 28%; as for `Cc1nc(-c2ccc(N=Cc3ccc(N(CCOS(C)(=O)=O)CCOS(C)(=O)=O)cc3)cc2)cs1`, -2%. For the molecule `COc1ccc2nc3cccc([N+](=O)[O-])c3c(NCCO)c2c1`, the growth inhibition is 68%. Then `Oc1ccc(C2CCCCC2)cc1`, with -4%; and `CCCCCc1cc(Cl)cc(Cl)c1O`, with 0%. On to `C=C1C(=O)OC2/C=C(\C(=O)O)CC/C=C(\C)CC(OC(=O)/C=C(\C)CC)C12` (stereo not given), for which the growth inhibition is -19%.

Take `O/N=C(/Cc1nc2cc(Cl)c(Cl)cc2nc1C/C(=N/O)c1ccncc1)c1ccncc1`: the growth inhibition was 6%. Take `Cc1cc(NC(=S)SCc2ccc3c(c2)OCO3)ccc1Br`: the growth inhibition is 40%.

For the molecule `CN1C(=O)OC(C)(c2ccccc2)C1=O` (stereo not given), the growth inhibition is 2%. Then `O=C1c2ccccc2C(=O)c2c1cccc2[N+](=O)[O-]`, with 69%. Consider `O=[N+]([O-])c1ccccc1Oc1ccc([N+](=O)[O-])c(C(F)(F)F)c1`, for which the growth inhibition is -8%. Turning to `Cc1ccc(O)c(N=Nc2ccc(Cl)cc2)c1`, the growth inhibition was 1%.

In the case of `CC(C)Cc1cc2c(cc1O)CCC1C2CC[C@@]2(C)C1CC[C@@H]2O` (stereo not given in full), the growth inhibition is -22%. As for `CCOC(=O)CC1(C)C(=O)CCCC1=O`, the figure is 0%.

For the molecule `OC(c1cc(-c2ccc(Cl)cc2Cl)nc2ccccc12)C1CCCCN1` (stereo not given), the growth inhibition is -3%. Consider `COc1ccc(N=Cc2cc(Br)cc(Br)c2O)cc1.COc1ccc(N=Cc2cc(Br)cc(Br)c2O)cc1.[Co]`, for which the growth inhibition is 48%. In the case of `Cc1ccc[n+](CC(=O)C2CCC3C4CC=C5CC(O)CCC5(C)C4CCC23C)c1` (stereo not given), the growth inhibition was 6%. Take `CN(C)CC(C)(C)C(/C=C/c1ccccc1)=N\Nc1ccccc1`: the growth inhibition is 6%. Then `COC1(OC)C2(Cl)C(Cl)=C(Cl)C1(Cl)C1C2C2CC1(C(=O)O)c1ccccc12` (stereo not given), with 26%; and `NC(N)=N/N=C(\c1ccc(F)cc1)c1ccc(C(F)(F)F)cc1`, with -4%. On to `O=C1CC(c2ccccc2Cl)C(c2ccccc2Cl)C1` (stereo not given), for which the growth inhibition is -2%. Turning to `O=C(Cl)c1ccc(N=Nc2ccccc2)cc1`, the growth inhibition is 0%. With `O=[N+]([O-])c1ccccc1N=Nc1c(O)[nH]c2ccc(S(=O)(=O)O)cc12`, the growth inhibition was 85% (active).

In the case of `Cc1ccccc1N=NC(C(=O)c1ccccc1)C(=O)c1ccccc1`, the growth inhibition was 3%.

Consider `CCCCC(CC)(COC(C)=O)COC(C)=O`, for which the growth inhibition was 2%. As for `NCCOB(c1ccccc1)c1ccccc1`, the figure is 8%; as for `O=C(Nc1ccccc1C(=O)O)c1ccccc1`, -2%. Then `O=[N+]([O-])c1ccc(Sc2c3ccccc3nc3ccccc23)nc1`, with 83% (active); and `Cc1oc2c(c1C(=O)c1ccccc1)C(=O)c1ccccc1C2=O`, with 22%. Then `OC1(c2ccccc2)CCN(c2c3ccccc3nc3ccccc23)CC1`, with 5%.
